A short description of assay [1]: qHTS assay to identify small molecule agonists of the estrogen receptor alpha (ER-alpha) signaling pathway in the presence of an antagonist - cell viability counter screen (AID 1259386). Note: series mostly up to about 92 µM; nearly all actives have a fitted effect of over 30% in size. A digest of the protocol:
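Compounds tested at 15 concentrations for 22 h at 37C alongside 10.0nM (final) ICI-182,780 antagonist, in VM7Luc4E2 cells grown in phenol red-free, charcoal-stripped medium. Viability read by CellTiter-Fluor fluorescence after 1 h reagent incubation.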
On the technique in general: Quantitative high-throughput screening tests each substance at several concentrations.

Assay [2] deals with Progesterone receptor (Homo sapiens) (UniProt P06401). As to the kind of experiment: qHTS assay to identify small molecule agonists of the progesterone receptor (PR) signaling pathway (AID 1346784; calls by dose curve; note: nearly all actives have a fitted effect of over 30% in size; note: potency is the fitted concentration of half-maximal effect). An outline of the steps: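 Reporter assay, GripTite PR-UAS-bla HEK 293T cells: 16 hr exposure to DMSO-dissolved compounds at 37C, 5% CO2, in steroid-depleted (2% charcoal-stripped FBS) medium; beta-lactamase measured by FRET fluorescence.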
Progesterone receptor (Homo sapiens), sequence (P06401 whole entry, looked up): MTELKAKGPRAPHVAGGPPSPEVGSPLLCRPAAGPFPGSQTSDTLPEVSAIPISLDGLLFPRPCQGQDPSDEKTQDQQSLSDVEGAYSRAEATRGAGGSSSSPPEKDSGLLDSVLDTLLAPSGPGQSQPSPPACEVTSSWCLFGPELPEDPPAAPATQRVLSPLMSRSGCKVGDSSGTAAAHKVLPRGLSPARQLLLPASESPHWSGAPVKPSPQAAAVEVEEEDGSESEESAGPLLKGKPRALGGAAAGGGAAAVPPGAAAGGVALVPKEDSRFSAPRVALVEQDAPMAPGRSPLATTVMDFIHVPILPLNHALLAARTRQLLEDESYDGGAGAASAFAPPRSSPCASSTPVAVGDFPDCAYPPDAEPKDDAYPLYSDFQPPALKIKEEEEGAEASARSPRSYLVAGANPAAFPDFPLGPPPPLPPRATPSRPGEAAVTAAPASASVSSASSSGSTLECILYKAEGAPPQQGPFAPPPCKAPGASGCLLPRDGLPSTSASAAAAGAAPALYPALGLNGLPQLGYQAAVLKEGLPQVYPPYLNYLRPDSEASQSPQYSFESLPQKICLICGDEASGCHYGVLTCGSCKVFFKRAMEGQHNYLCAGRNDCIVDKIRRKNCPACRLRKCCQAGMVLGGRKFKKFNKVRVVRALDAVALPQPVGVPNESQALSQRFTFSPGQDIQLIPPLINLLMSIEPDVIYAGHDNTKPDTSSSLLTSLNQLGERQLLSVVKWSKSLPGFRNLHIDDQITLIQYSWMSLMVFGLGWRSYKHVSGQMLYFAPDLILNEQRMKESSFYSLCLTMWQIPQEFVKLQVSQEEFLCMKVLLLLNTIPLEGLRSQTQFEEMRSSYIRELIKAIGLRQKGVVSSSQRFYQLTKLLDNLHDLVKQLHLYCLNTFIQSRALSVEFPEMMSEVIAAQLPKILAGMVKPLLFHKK

Assay [3] has the same target. As to the kind of experiment: qHTS assay to identify small molecule antagonists of the progesterone receptor (PR) signaling pathway (AID 1346795; active = well fitted inhibition curve with a large enough effect in the signal ratio in the repeat runs, not every such curve was filed as active; the % refers to the signal ratio). A digest of the protocol:
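Stimulus R5020 at 1 nM final; cells HEK293T PR-UAS-bla; medium with 2% charcoal-stripped FBS; compound exposure 16 hr at 37C, 5% CO2; detection by FRET beta-lactamase substrate, 2 hr, room temperature.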

Assay [4] can be described thus: qHTS assay to identify small molecule agonists of the progesterone receptor (PR) signaling pathway - cell viability counter screen (AID 1346799; calls by dose curve; note: nearly all actives have a fitted effect of over 45% in size; note: potency is the fitted concentration of half-maximal effect). An outline of the steps:
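Multiplexed viability read: CellTiter-Glo luminescence, 30 min RT, following LiveBLAzer FRET measurement on PR-UAS-bla HEK293T cells exposed to compounds 16 hr.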

Assay [5] can be described thus: qHTS assay to identify small molecule antagonists of the TGF-beta/Smad signaling pathway - cell viability counter screen (AID 1346824). Note: nearly all actives have a fitted effect of over 50% in size. An outline of the steps: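 Cytotoxicity counter-screen run in the same wells as the beta-lactamase Smad reporter read: CellTiter-Glo luminescence after 30 min at room temperature. HEK 293T SBE-bla cells had 5 hr compound exposure at 37 C with TGF-beta1 (0.25 ng/mL stock).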

Assay [6] is described as follows: qHTS assay to identify small molecule agonists of the TGF-beta/Smad signaling pathway - cell viability counter screen (AID 1346829). Note: top concentration of the series differs between compounds; nearly all actives have a fitted effect of over 45% in size. An outline of the steps: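 In parallel with the Smad reporter read, viability of HEK 293T cells stably carrying SBE-bla is quantified by ATP luminescence following 5 hr compound treatment.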
Assay [7] has as its target Thyrotropin-releasing hormone receptor (Homo sapiens) (UniProt P34981). As to the kind of experiment: qHTS assay to identify small molecule agonists of the thyrotropin-releasing hormone receptor (TRHR) signaling pathway (AID 1346891; calls by dose curve; note: series mostly up to about 58 µM). An outline of the steps:
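Readout was intracellular calcium fluorescence in TRHR-Hek293 cells. Cells were incubated 18 h, dye-loaded 2 h at 37 °C, and treated with compound in agonist mode.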

Assay [8] is described as follows: Human pregnane X receptor (PXR) small molecule agonists, qHTS cell viability counter screen (AID 1346977). Note: nearly all actives have a fitted effect of over 50% in size. Note: potency is the fitted concentration of half-maximal effect. A digest of the protocol: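 In each well, the PXR reporter HepG2 line was checked for viability: CellTiter-Fluor reagent added 23hr post-dosing, fluorescence read after 1hr incubation at 37C.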
The nature of assay [9]: Caspase-3/7 induction in HepG2 cells by small molecules, qHTS assay (AID 1346978). Note: nearly all actives have a fitted effect of over 15% in size. A digest of the protocol:
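Caspase-3/7 induction was measured by Caspase-Glo 3/7 luminescence (30 min, room temperature) after a 17 hr compound exposure of wild-type HepG2 cells seeded at 2,000 per well and pre-incubated 5 hr.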

Assay [10] in a line: Caspase-3/7 induction in CHO-K1 cells by small molecules, qHTS cell viability counter screen (AID 1346979). Note: nearly all actives have a fitted effect of over 35% in size. A digest of the protocol:
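Following a 5hr settling period, CHO-K1 cells at 1,500 per well received DMSO-dissolved compounds. Cell viability was quantified 16hr later by CellTiter-Fluor fluorescence, measured after 1hr with reagent at 37C.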

A short description of assay [11]: Caspase-3/7 induction in CHO-K1 cells by small molecules, qHTS assay (AID 1346980). Note: nearly all actives have a fitted effect of over 15% in size. An outline of the steps: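 Luminescent Caspase-Glo 3/7 read (30min, room temperature) quantified apoptosis induction. Cells were wild-type CHO-K1, treated with compound for 17hr at 37 C and 5% CO2.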
Assay [12] is described as follows: Caspase-3/7 induction in HepG2 cells by small molecules, qHTS cell viability counter screen (AID 1346981). Note: series mostly up to about 92 µM; nearly all actives have a fitted effect of over 30% in size. A digest of the protocol: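 CellTiter-Fluor fluorescence measured viability in the same wells used for Caspase-Glo 3/7. HepG2 (wild type) at 2,000 cells/well were pre-incubated 5 hr, dosed, and given reagent at 16 hr, with 1 hr further at 37C.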
Assay [13] can be described thus: qHTS assay to identify small molecule antagonists of the progesterone receptor (PR) signaling pathway - cell viability counter screen (AID 1346798). Note: nearly all actives have a fitted effect of over 50% in size. Note: potency is the fitted concentration of half-maximal effect. An outline of the steps: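 In the same plates used for the beta-lactamase readout, cell viability of compound- and R5020-treated PR-UAS-bla HEK293T cells (16 hr, 37C) was assessed by CellTiter-Glo luminescence.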
The nature of assay [14]: qHTS assay to identify small molecule agonists of the TGF-beta/Smad signaling pathway (AID 1346859; active = well fitted activation curve with a large enough effect in the signal ratio in the repeat runs, not every such curve was filed as active; the % refers to the signal ratio; note: series mostly up to about 77 µM). An outline of the steps:
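Screening used HEK 293T SBE-bla cells at 4,000/well. Test agents: 5 hr, 37 C. Detection: FRET substrate, 2 hr RT, then excitation 405 nm with emissions at 460 and 530 nm.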

In assay [15] the target is Thyrotropin-releasing hormone receptor (Homo sapiens) (UniProt P34981). As to the kind of experiment: qHTS assay to identify small molecule antagonists of the thyrotropin-releasing hormone receptor (TRHR) signaling pathway (AID 1346877; active = well fitted inhibition curve with a large enough effect in the repeat runs, not every such curve was filed as active; note: series mostly up to about 51 µM). A digest of the protocol:
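Antagonist mode: after a 5 min room-temperature compound exposure, cells were stimulated with 1 nM (final) TRH. Dye-loaded TRHR-HEK293 cells were used, and calcium-dependent fluorescence was followed for 3 min, with 15-point titrations run in triplicate.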

The target in assay [16] is Nuclear receptor subfamily 1 group I member 2 (Homo sapiens) (UniProt O75469). As to the kind of experiment: Human pregnane X receptor (PXR) small molecule agonists, qHTS assay (AID 1346982). Note: nearly all actives have a fitted effect of over 35% in size. Note: potency is the fitted concentration of half-maximal effect. An outline of the steps:
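Agonist mode: luminescence from ONE-Glo after 24 h compound exposure at 37C in HepG2 cells carrying hPXR-responsive CYP3A4 luciferase, plated in charcoal-stripped serum medium 5 h beforehand.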

For assay [17], the target named is Thyrotropin receptor (Homo sapiens) (UniProt P16473). As to the kind of experiment: qHTS assay to identify small molecule antagonists of the thyroid stimulating hormone receptor (TSHR) signaling pathway (AID 1259385; calls by dose curve; note: nearly all actives have a fitted effect of over 20% in size). A digest of the protocol: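 Antagonist mode: compound-treated TSHR-expressing HEK293 cells were stimulated with 1.5 ng/mL TSH (final) in presence of Ro20-1724 for 30 min at RT. HTRF cAMP detection after 1 h; each compound tested at 15 concentrations, triplicate.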
Thyrotropin receptor (Homo sapiens), sequence (P16473 whole entry, looked up): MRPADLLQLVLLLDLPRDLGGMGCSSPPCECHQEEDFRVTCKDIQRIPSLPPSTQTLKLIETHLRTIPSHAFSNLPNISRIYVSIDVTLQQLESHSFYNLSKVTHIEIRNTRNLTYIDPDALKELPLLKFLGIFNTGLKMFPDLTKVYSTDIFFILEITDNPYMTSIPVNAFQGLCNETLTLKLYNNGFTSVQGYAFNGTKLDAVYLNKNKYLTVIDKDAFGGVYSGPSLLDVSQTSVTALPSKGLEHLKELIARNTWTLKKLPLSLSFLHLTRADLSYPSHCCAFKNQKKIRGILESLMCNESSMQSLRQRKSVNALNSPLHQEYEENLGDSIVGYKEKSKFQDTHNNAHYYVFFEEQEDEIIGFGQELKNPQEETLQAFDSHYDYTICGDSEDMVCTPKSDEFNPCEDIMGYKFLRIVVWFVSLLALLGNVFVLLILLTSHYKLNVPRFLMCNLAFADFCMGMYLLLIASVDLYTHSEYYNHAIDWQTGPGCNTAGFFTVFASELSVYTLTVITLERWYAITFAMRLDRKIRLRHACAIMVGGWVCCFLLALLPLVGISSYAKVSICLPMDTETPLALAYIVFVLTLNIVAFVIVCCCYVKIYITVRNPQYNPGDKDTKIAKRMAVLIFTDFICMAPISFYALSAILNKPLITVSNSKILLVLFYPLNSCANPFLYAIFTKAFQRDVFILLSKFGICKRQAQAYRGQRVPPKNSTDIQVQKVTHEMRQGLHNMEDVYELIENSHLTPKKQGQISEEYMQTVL

Where “and” joins values, the source holds several entries; their conditions need not be identical. Equal entries are not always repeated. Inconclusive results are not listed. Where a structure was tested more than once in an assay, its records may differ in their call. Calls of active or inactive are those of the source. Unless noted, calls come from the whole dose curve; as a rule, active = well fitted curve in the direction sought with a large enough effect in the repeat runs; inconclusive = weak or mixed curves; inactive = no such curve, though single readings can be large; an effect the other way counts as inactive or inconclusive.

Nuclear receptor subfamily 1 group I member 2 (Homo sapiens), sequence (O75469 whole entry, looked up): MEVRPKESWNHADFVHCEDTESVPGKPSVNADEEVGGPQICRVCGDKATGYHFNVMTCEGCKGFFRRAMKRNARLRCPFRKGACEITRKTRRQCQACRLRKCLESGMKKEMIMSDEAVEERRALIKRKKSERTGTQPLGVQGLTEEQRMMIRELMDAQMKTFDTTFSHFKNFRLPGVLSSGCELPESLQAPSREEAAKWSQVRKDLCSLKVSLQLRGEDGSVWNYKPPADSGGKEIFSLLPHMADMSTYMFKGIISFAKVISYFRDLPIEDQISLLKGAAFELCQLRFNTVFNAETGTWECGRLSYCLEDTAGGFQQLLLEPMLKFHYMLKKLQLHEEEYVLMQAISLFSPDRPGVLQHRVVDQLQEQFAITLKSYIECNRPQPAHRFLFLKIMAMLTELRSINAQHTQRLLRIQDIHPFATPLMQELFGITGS
Thyrotropin-releasing hormone receptor (Homo sapiens), sequence (P34981 whole entry, looked up): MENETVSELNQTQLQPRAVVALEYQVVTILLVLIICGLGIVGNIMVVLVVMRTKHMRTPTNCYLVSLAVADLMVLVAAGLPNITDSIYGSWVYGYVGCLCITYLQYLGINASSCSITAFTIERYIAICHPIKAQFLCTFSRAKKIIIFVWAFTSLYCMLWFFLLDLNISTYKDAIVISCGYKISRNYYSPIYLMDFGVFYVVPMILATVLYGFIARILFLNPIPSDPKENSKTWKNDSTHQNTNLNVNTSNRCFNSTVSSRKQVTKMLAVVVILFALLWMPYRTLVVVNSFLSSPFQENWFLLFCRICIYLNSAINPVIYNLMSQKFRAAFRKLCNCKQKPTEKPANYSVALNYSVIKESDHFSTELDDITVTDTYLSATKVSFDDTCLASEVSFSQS

Take `CCOC(=O)COc1cc(-c2nn(C)c(OC(F)F)c2Cl)c(F)cc1Cl`: the Potency entry in [1], in assay [2], in [3], in assay [4], in [5] and in [6] was “inactive” each time. The Potency entry in assay [7], in assay [8], in [9], in [10], in assay [11] and in assay [12] was “inactive” in each case.

As for `CC(=O)CCC(C)=O`, the Potency entry in assay [1], in assay [2], in assay [3], in [13], in assay [4] and in assay [5] was “inactive” throughout. The Potency entry in assay [6], in assay [15], in assay [7], in assay [8], in assay [9] and in assay [10] was “inactive” in each case. Moreover, the Potency entry in assay [11], in [12] and in assay [16] was “inactive” each time. The result in [14] was inactive.

For `COc1cc(CC(C)N)cc2c1OCO2` (centres undefined), the Potency result in assay [17], in assay [2], in [3], in [13], in assay [4] and in assay [5] was “inactive” throughout. Also, the Potency entry in assay [6], in assay [15], in [7], in [8], in assay [9] and in assay [10] was “inactive” each time. In addition, the Potency entry in [11], in [12] and in assay [16] was “inactive” throughout. Besides, in assay [14], the compound was called inactive.

With `CCn1cc[n+](C)c1`, the Potency result in assay [1], in assay [3], in assay [13], in assay [4], in assay [5] and in assay [6] was “inactive” each time. In addition, the Potency entry in [9], in assay [10], in assay [11] and in assay [12] was “inactive” throughout. For the same compound, the Potency entry was “inactive and 15.3 µM (active)” in assay [2]; “inactive and 54.5 µM (active)” in assay [8]; “inactive and 48.6 µM (active)” in [16]. In assay [14], the call was inactive.

Regarding `O=C(NCc1cccnc1)Nc1ccc([N+](=O)[O-])cc1`, the Potency result in [17], in assay [1], in assay [15], in assay [8], in [9] and in [10] was “inactive” in each case. The Potency result in assay [11], in assay [12] and in assay [16] was “inactive” each time. Moreover, the figures for the Potency in assay [13] and in assay [4] were 24.3 µM (active) and 43.3 µM (active), respectively.

In the case of `ClP(Cl)(Cl)(Cl)Cl`, the Potency result in [1], in assay [2], in assay [3], in assay [4], in [5] and in [6] was “inactive” each time. The Potency entry in [15], in assay [7], in [8], in assay [9], in assay [12] and in assay [16] was “inactive” throughout. In addition, the outcome in [14] was inactive.

With `COP(=S)(Oc1cc(Cl)c(Br)cc1Cl)c1ccccc1` (centres undefined), the Potency result in [17], in assay [1], in assay [13], in [5], in assay [6] and in assay [15] was “inactive” each time. Further, the Potency entry in [7], in assay [8], in assay [9], in assay [11] and in [12] was “inactive” throughout. In addition, the compound was classed as inactive in assay [14]. Further, the Potency in assay [16] was 24.3 µM (active).

Turning to `[O-][Cl+]O`, the Potency entry in assay [1], in assay [2], in [3], in assay [13], in [4] and in assay [5] was “inactive” each time. Further, the Potency result in assay [6], in assay [15], in assay [7], in [9], in assay [10] and in assay [11] was “inactive” each time. Further, the Potency result in assay [12] and in assay [16] was “inactive” each time. Also, the result in assay [14] was inactive.

Regarding `COc1c(C(C)(C)C)cc([N+](=O)[O-])c(C)c1[N+](=O)[O-]`, the Potency entry in [1], in assay [2], in [3], in [13], in assay [4] and in assay [5] was “inactive” throughout. The Potency entry in [6], in [8], in assay [9], in assay [10], in assay [11] and in assay [12] was “inactive” in each case. In addition, the compound was classed as inactive in [14]. Also, in [16], the Potency is 9.61 µM (active).
